A selection: hits, their analogues and other compounds. The true share with any hit is near 1.2%.
Keap1 Nrf2 FP – Keap1-Nrf2 protein-protein interaction inhibitors, primary screen, biochemical, fluorescence polarization, single point; Kelch-like ECH-associated protein 1 (Homo sapiens), Q14145; Keap1 Kelch-Nrf2 peptide fluorescence polarization, 1536-well; inhibition, % at 9.4 µM; 340,000 compounds, 0.15% hits; in the data active = inhibition above about 12%; inconclusive = no clear call, values can overlap the other calls; inactive = below about 7.3%;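 note: human Keap1 Kelch domain with fluorescein labeled Nrf2 9mer peptide probe; 0% = neutral control wells and 100% = peptide positive control; higher means more block of Keap1 binding to Nrf2 peptide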
MEX-5 binding – MEX-5 zinc finger RNA-binding disruptors – biochemical, C. elegans, fluorescence polarization, MLPCN library, primary screen; AID 1832, 2009; Zinc finger protein mex-5 (Caenorhabditis elegans), Q9XUB2; 300,000 compounds, 0.38% hits; MEX-5/FITC-TCR2 RNA binding; active compounds read low; activity score (negative = inhibition of binding), % at 10 µM;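 active = inhibition past about -25% in most replicates, and total fluorescence under double the plate's negative control median, limit read from the data; inconclusive = replicates evenly split on the limit, or fluorescence at least double controls; inactive = too little inhibition in most replicates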;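 note: 0% = DMSO and -100% = 5 µM competing unlabeled TCR2 RNA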
C-LANA FP – inhibitors of KSHV C-LANA binding to DNA, primary screen, biochemical, fluorescence polarization, FAM-LBS DNA, MBP-C-LANA, single point | inhibition, % at 9 µM | Kaposi's sarcoma herpesvirus LANA C-terminal domain (residues 932-1162) DNA binding | 340,000 compounds, 0.078% hits;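 active = highest replicate inhibition at or above 60% at 9 µM, even if other replicates fall short; inactive = all replicates below 60% inhibition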;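 note: 0% = neutral control wells and 100% = 4 µM acridine orange control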
GLD-1 RNA inh – GLD-1/TGE RNA complex disruptors, primary screen, biochemical, fluorescence polarization; purified GLD-1 + fluorescein TGE RNA; inhibition, % at 5.96 µM; 320,000 compounds, 0.44% hits;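 active = percent inhibition above a per-plate cutoff, the plate mean of test compounds plus 3 SD, cut at about 30% in these data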;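 note: 0% = DMSO wells with GLD-1 and probe and 100% = wells lacking GLD-1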
Target sequence (Q17339 whole entry, looked up): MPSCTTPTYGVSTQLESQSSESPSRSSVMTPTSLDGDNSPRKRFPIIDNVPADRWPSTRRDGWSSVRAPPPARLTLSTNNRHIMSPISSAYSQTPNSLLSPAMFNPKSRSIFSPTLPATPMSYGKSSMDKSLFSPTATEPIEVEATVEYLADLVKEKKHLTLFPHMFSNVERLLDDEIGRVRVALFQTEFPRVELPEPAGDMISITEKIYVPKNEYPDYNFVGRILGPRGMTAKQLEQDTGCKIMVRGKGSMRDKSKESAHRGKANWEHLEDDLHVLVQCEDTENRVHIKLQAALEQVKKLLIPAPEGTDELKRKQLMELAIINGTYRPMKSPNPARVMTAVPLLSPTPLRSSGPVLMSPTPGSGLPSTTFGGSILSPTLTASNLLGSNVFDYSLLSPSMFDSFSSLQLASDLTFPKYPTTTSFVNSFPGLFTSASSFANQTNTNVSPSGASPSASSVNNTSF
BCLXL inh – inhibitors of human Bcl-xL, primary screen, biochemical, fluorescence polarization, HTS; Bcl-2-like protein 1 (Homo sapiens), Q07817; GST-Bcl-xL / FITC-Bim BH3 peptide fluorescence polarization; 320,000 compounds, 0.7% hits; inhibition, % at 10.9 µM;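 active = inhibition above the mean of all tested compounds plus 3 SD, cutoff set per campaign, cut at about 30% in these data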;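 note: 0% = DMSO wells and 100% = unlabeled Bim-BH3 peptide competitor; inhibitors lower millipolarization by displacing the labeled peptide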
E coli Lon inh – inhibitors of E. coli Lon protease, primary screen, biochemical, fluorescence polarization; AID 602123, 2011; P0A9M0; 360,000 compounds, 0.42% hits; inhibition, % at 7.94 µM; purified E. coli Lon protease; in the data active = inhibition above about 13%, passing the limit was not always enough;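 note: 0% = enzyme with probe and DMSO and 100% = no enzyme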
* hit, by the source's call; ? = inconclusive; . = no result given; + = active, no number.

SMILES	Keap1 Nrf2 FP	MEX-5 binding	C-LANA FP	GLD-1 RNA inh	BCLXL inh	E coli Lon inh
Fc1ccc(Nc2nc(N3CCOCC3)nc(N3CCOCC3)n2)cc1	-1	-2	0	3	6	-4
CN(C)CCCNc1cc(O)c2ncccc2c1	22*	.	23	33*	.	17
CCCCN1C(=O)C2Cc3c([nH]c4ccccc34)CN2C1=S (stereo not given)	-1	-28*	1	45*	-10	-67
O=C(OCCN1C(=O)c2ccccc2C1=O)c1cc(S(=O)(=O)N2CCOCC2)ccc1Cl	2	0	-1	6	2	8
N#Cc1c(N)sc2c1CCCCCC2	-6	0	1	-1	8	-5
NC(=O)CCC(NC(=O)OCc1ccccc1)C(=O)OCC(=O)c1ccccc1 (stereo not given)	.	.	.	.	.	-8
O=C(/C=C/N1CCOCC1)c1ccc(-c2ccccc2)cc1	-3	-35*	-2	0	-2	-8
O=C(O)COc1ccc(/C=C/c2nc(-c3ccccc3O)n[nH]2)cc1	-1	-101*	-2	10	8	-14
CCCn1c(/C=C/c2cc[n+](C)cc2)nc2ccccc21	4	1	7	30	67*	8
COCCn1c(N)c(N(Cc2ccccc2)C(=O)C(C)Oc2ccc(Br)cc2)c(=O)[nH]c1=O (stereo not given)	.	.	.	.	.	7
COc1ccccc1C1Nc2ccccc2NC2=C1C(=O)CC(C)(C)C2 (stereo not given)	-2	-3	0	7	9	-4
Cc1ccc(S(=O)(=O)N2CC(O)C[C@H]2C(=O)OCC(=O)c2ccccc2)cc1 (stereo not given in full)	-4	-2	-1	1	6	-2
COc1cccc(CNC(=O)COC(=O)/C(C#N)=C/c2ccc(N(C)C)cc2)c1	-3	.	1	123*	117*	4
COc1ccccc1OC(=O)Nc1ccc(Cl)cc1	-4	0	0	11	48*	-4
O=S1(=O)C=C[C@@H](CO)N1Cc1ccc(Br)cc1	.	.	.	.	.	7
O=C1COc2ccc(C(=O)COC(=O)CCCOc3ccccc3)cc2N1	.	.	.	.	.	-8
Cc1ccccc1C1C(C#N)=C2N=C(N)c3c(sc4c3CCCCC4)N2C2=C1C(=O)CC(C)(C)C2 (stereo not given)	-2	-2	0	48*	55*	-7
COc1cccc(/C=C2\SC(=S)N(CCCC(=O)NC3=NCCS3)C2=O)c1	1	-34*	7	0	3	-3
CC1=C(O)C(=O)C(C2=C(O)C(=O)C(C)=C(O)C2=O)=C(O)C1=O	-2	.	61*	.	.	-4
COCCN1C=C2C(=O)C(C)(OC(=O)CCC(=O)OC)C(=O)C(Br)=C2C=C1c1ccc(OC)cc1 (stereo not given)	-1	-18	4	18	37*	17
CC(C)C[C@H]1COCCS(=O)(=O)N1Cc1ccc(Cl)c(Cl)c1	7	0	1	1	67*	-1
CC1(C)CC(=O)C2=C(C1)NC(=O)CC2	.	.	.	.	.	-2
Cc1sc(NC(=O)c2ccco2)c(CN2CCCCC2)c1C	-4	-11	0	31	38*	4
Cc1ccc2ccc(C3C(=O)c4ccccc4C3=O)nc2c1	-5	-41*	0	5	4	-14
CCCCC(Sc1nc(N)c(NC(=O)c2ccco2)c(=O)[nH]1)C(=O)O (stereo not given)	-5	1	3	24	31*	3
SMILES	Keap1 Nrf2 FP	MEX-5 binding	C-LANA FP	GLD-1 RNA inh	BCLXL inh	E coli Lon inh
O=C(NC1CCC1)C1CCC(=O)N(Cc2ccc(Cl)cc2)C1 (stereo not given)	.	.	.	.	.	2
COc1ccc(OC)c2c1C(=O)c1ccccc1C2=O	.	?	.	+	+	.
CCN(CC)CCCN1C=C2C(=O)C(C)(OC(=O)CCC(=O)OC)C(=O)C(Br)=C2C=C1c1ccc(OC)cc1 (stereo not given)	1	-11	4	14	31*	-28
CC(C)N1C(=S)SC(C)(C)C1n1oc(=O)n(-c2cccc(Cl)c2)c1=O (stereo not given)	-4	1	3	4	129*	0
Nc1cc(SCc2ccc(Cl)cc2Cl)ncn1	-4	.	2	.	.	3
CCc1nc2ccc(C(=O)NCCCN(C)C)cn2c1N(C)CCCc1ccccc1	.	.	.	.	.	-2
CC(C)Cn1c(=O)c(C(=O)Nc2cnccn2)c(O)c2ccccc21	-3	0	0	-1	-1	2
CS(=O)(=O)N(CC(=O)Nc1ccccc1C(=O)N1CCCC1)c1ccccc1Br	4	1	1	-4	4	6
N#C/C(=C\c1ccccc1[N+](=O)[O-])C(=O)NC1CCCCC1	-4	0	2	26	31*	15
Cc1ccc(N=Nc2c(O)n(CN3CCOCC3)c3ccccc23)cc1	4	-28*	0	89*	96*	-16
COc1cc(NC(C)CCCN)c2ncccc2c1 (stereo not given)	2	18	-6	-47	44*	2
Nc1ccc2ccc(O)cc2c1	2	.	3	.	.	-5
CCCCN(C(=O)c1cc2ccccc2o1)c1c(N)n(CC(C)C)c(=O)[nH]c1=O	-7	1	0	6	2	17
COCCCn1c(N)c(-c2nc3ccccc3n2C)c2nc3ccccc3nc21	-6	-34*	0	-10	-2	-47
CCc1cc(CNC(=O)C2CCC(=O)N(Cc3ccccc3F)C2)on1 (stereo not given)	.	.	.	.	.	-9
CCCCCOc1ccc(/C=c2\sc3nc(=O)c(-c4ccccc4)nn3c2=O)cc1OC	-7	-31*	0	1	-4	-19
CN1C(=O)/C(=C/c2ccc(-c3ccccc3[N+](=O)[O-])o2)SC1=Nc1ccc(Cl)c(C(=O)O)c1	-1	?	10	25	44*	-4
CC(C)S(=O)(=O)c1nsc2nc(=O)c(/C=C3\C=Nc4ccccc43)c(N)n12	-3	13	0	2	5	-10
Cc1cn([C@H]2C[C@H](O)[C@@H](CNC(=O)[C@H](N)Cc3cn(COCc4ccccc4)cn3)O2)c(=O)[nH]c1=O	.	.	.	.	.	-3
Cc1ccc2cc(CN(CCCO)S(=O)(=O)c3ccccc3F)c(=O)[nH]c2c1C	-5	-3	-1	-3	0	0
N#Cc1cccc(NC(=O)CN2CCN(Cc3ccccc3)CC2)c1	4	3	-1	0	9	-5
C=CCN1C=C2C(=O)C(C)(OC(=O)CCC(=O)OC)C(=O)C(Br)=C2C=C1c1ccc(OC)cc1 (stereo not given)	4	-28*	8	28	71*	0
CC(Oc1ccc(Br)cc1Br)C(=O)Nc1cccnc1Cl (stereo not given)	-6	.	2	.	.	-5
C(=N\Nc1nc2ccccc2s1)/c1ccccn1	.	-8	.	-3	32*	.

Assay outcomes from PubChem.
